Data reported in the supplement of paper PMC10849652.
Of roughly 8,800 targets only a part is listed; those with a hit were picked by preference. About 0.5% of all pairs of compound and target were hits.

Key:
Assay in all cases: log2 fold change, soluble protein after heating vs DMSO (PISA); higher = thermal stabilisation; K562 lysate, 10 uM; active = over 0.2 and 3.5 SD of the protein, either way, in both replicates (recomputed)
erlotinib = compound: C#Cc1cccc(Nc2ncnc3cc(OCCOC)c(OCCOC)cc23)c1 [erlotinib]
Outline: (§1)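 Pellets of K562 cells were dounce-homogenised in PBS pH 7.4 with 1 mM MgCl2, and the crude extract was held at 1 mg/mL protein for a 30 min treatment with 10 μM compound. Aliquots were heated for 3 min over 48°C-58°C and pooled before NP-40 was added to 0.5% at 4°C. The supernatant from 21,000xg for 90 min was quantified by TMTpro 16plex LC-MS/MS with channel sums equalised. Values are reported from duplicates as log-two fold change in thermal stability relative to solvent controls.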

[1] = compound: C/C(=N\NC(=O)C1=CC(=CC=C1)S(=O)(=O)N2CCOCC2)/C3=C(C=CC(=C3)Cl)O
Outline: as §1

[2] = compound: C1=CC(=CC=C1C2=NC3=C(N2)C=C(C=C3)C(=O)N)OC4=CC=C(C=C4)Cl
Outline: as §1

[3] = compound: C1=CC2=C(C=CC(=C2)/C=C\3/C(=O)NC(=NCC4=CC=CS4)S3)N=C1
Outline: as §1

[4] = compound: C1=CC2=NC=CN=C2C=C1/C=C/3\C(=O)NC(=O)S3
Outline: as §1

[5] = compound: C1=CC=C(C=C1)C2=NC(=C(N2)C3=CC=NC=C3)C4=CC(=C(C=C4)Cl)O
Outline: as §1

[6] = compound: C1=CC=C2C(=C1)C3=NNC4=CC=CC(=C43)C2=O
Outline: as §1

[7] = compound: C1CCN(C1)C(=O)NC2=CC=CC(=C2)NC3=NC=C(C(=N3)NCCC4=CN=CN4)Br
Outline: as §1

[8] = compound: C1CN(CCC1(CC2=CC=C(C=C2)Cl)N)C3=NC=NC4=C3C=CN4
Outline: as §1

IRAK-1-4 Inhibitor I = compound: C1COCCN1CCN2C3=CC=CC=C3N=C2NC(=O)C4=CC(=CC=C4)[N+](=O)[O-] [IRAK-1-4 Inhibitor I]
Outline: as §1

ibrutinib = compound: C=CC(=O)N1CCC[C@@H](n2nc(-c3ccc(Oc4ccccc4)cc3)c3c(N)ncnc32)C1 [ibrutinib]
Outline: as §1

[9] = compound: CC(=O)c1cnc2ccc(-c3cc(Cl)c(O)c(Cl)c3)nc2c1N[C@H]1CC[C@H](CN(C)C)CC1
Outline: as §1

ralimetinib = compound: CC(C)(C)Cn1c(N)nc2ccc(-c3[nH]c(C(C)(C)C)nc3-c3ccc(F)cc3)nc21 [ralimetinib]
Outline: as §1

[10] = compound: CC(C)(O)CC(=O)NCCn1ccc2ncnc(Nc3ccc(Oc4cccc(C(F)(F)F)c4)c(Cl)c3)c21
Outline: as §1

[11] = compound: CC(C)C1=C2N=C(C=C(N2N=C1)NCC3=CC=CC=C3)NCCCCCCN
Outline: as §1

[12] = compound: CC1=C(C(CC(=O)N1)C2=CC=C(C=C2)C(F)(F)F)C(=O)NC3=C(C=C4C(=C3)C=NN4)F
Outline: as §1

[13] = compound: CC1=C(C2=C(C=C1)C(=O)C3=CC=CC=C3N2CCCN)C
Outline: as §1

[14] = compound: CC1=C(C=C(C=C1)NC(=O)C2=CC(=CC=C2)C(C)(C)C#N)NC3=CC4=C(C=C3)N=CN(C4=O)C
Outline: as §1

[15] = compound: CC1=C(C=C(C=C1)NC(=O)C2=CC(=CC=C2)N(C)C)NC(=O)C3=CC=C(C=C3)O
Outline: as §1

[16] = compound: CC1=CC=C(C=C1)SC2=C3C=C(SC3=CN=C2)C(=O)N
Outline: as §1

Measured: log2 fold change

CHCHD1 (UniProt Q96BP2)
inactive: erlotinib -0.002 | [1] -0.7 | [2] 0.029 | [3] -0.053 | [4] 0.005 | [5] 0.021 | [6] -0.002 | [7] 0.04 | [8] 0.043 | IRAK-1-4 Inhibitor I 0.068 | ibrutinib -0.004 | [9] 0.021 | ralimetinib 0.047 | [10] -0.101 | [11] -0.059 | [12] 0 | [13] -0.081 | [14] -0.014 | [15] -0.032 | [16] -0.055

BORCS5 (UniProt Q969J3)
inactive: erlotinib -0.014 | [1] -0.027 | [2] 0.016 | [3] 0.015 | [4] -0.036 | [5] -0.017 | [6] -0.012 | [7] 0.029 | [8] 0.128 | IRAK-1-4 Inhibitor I 0.004 | ibrutinib 0.088 | [9] -0.02 | ralimetinib -0.033 | [10] 0.012 | [11] 0.033 | [12] 0.153 | [13] -0.012 | [14] 0.021 | [15] 0.034 | [16] -0.001

CDAN1 (UniProt Q8IWY9)
UniProt Q8IWY9, sequence (Q8IWY9 whole entry, looked up): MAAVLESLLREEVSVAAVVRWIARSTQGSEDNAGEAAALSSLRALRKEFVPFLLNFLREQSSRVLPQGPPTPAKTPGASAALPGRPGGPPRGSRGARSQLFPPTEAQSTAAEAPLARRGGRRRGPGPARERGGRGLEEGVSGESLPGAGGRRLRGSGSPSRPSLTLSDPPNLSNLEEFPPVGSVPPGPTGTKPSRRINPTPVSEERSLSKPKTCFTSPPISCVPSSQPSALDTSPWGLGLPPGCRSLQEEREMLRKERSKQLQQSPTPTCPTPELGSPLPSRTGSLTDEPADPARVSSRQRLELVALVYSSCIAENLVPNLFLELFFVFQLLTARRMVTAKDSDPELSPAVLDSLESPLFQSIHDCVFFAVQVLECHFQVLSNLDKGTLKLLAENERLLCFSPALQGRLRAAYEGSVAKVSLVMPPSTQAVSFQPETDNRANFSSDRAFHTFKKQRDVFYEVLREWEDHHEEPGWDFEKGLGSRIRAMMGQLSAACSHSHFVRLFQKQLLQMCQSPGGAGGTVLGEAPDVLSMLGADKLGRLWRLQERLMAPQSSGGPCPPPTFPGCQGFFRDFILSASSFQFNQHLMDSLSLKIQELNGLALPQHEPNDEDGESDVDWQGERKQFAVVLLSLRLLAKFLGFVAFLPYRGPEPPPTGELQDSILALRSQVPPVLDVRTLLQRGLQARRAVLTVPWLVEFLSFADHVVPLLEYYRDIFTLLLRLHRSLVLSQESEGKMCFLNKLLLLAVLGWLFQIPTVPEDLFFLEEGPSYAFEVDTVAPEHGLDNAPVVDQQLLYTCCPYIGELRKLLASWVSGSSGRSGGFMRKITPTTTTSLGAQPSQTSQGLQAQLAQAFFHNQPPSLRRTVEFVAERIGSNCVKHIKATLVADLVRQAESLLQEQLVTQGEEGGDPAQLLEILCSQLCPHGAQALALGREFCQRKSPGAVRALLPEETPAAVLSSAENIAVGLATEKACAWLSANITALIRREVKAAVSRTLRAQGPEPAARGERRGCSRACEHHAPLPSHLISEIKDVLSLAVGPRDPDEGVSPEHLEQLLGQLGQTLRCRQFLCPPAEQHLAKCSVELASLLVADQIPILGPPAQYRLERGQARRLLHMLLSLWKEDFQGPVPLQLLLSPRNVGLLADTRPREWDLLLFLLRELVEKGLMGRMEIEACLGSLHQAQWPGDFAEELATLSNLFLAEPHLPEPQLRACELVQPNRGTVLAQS
inactive: erlotinib 0.006 | [1] -0.01 | [2] 0.048 | [3] -0.025 | [4] -0.012 | [5] -0.04 | [6] -0.063 | [7] -0.001 | [8] 0 | IRAK-1-4 Inhibitor I 0.003 | ibrutinib 0.035 | [9] -0.004 | ralimetinib 0 | [10] -0.029 | [11] -0.02 | [12] -0.001 | [13] -0.023 | [14] 0.035 | [15] 0.056 | [16] -0.008

CCDC51 (UniProt Q96ER9)
inactive: erlotinib 0.03 | [1] -0.08 | [2] -0.047 | [3] -0.024 | [4] -0.005 | [5] 0.067 | [6] -0.07 | [7] 0.005 | [8] 0.029 | IRAK-1-4 Inhibitor I -0.041 | ibrutinib 0.056 | [9] 0.011 | ralimetinib -0.012 | [10] 0.036 | [11] -0.011 | [12] 0.025 | [13] 0.011 | [14] -0.013 | [15] 0.033 | [16] 0.013

ATP6V1B1 (UniProt P15313)
inactive: erlotinib -0.044 | [1] 0.014 | [2] 0.027 | [3] -0.036 | [4] 0.013 | [5] -0.02 | [6] 0.006 | [7] -0.033 | [8] 0.001 | IRAK-1-4 Inhibitor I 0.019 | ibrutinib -0.001 | [9] 0 | ralimetinib 0.037 | [10] -0.025 | [11] -0.013 | [12] 0.024 | [13] -0.011 | [14] 0.005 | [15] 0.031 | [16] -0.015

ATG4B (UniProt Q9Y4P1)
UniProt Q9Y4P1, sequence (Q9Y4P1 whole entry, looked up): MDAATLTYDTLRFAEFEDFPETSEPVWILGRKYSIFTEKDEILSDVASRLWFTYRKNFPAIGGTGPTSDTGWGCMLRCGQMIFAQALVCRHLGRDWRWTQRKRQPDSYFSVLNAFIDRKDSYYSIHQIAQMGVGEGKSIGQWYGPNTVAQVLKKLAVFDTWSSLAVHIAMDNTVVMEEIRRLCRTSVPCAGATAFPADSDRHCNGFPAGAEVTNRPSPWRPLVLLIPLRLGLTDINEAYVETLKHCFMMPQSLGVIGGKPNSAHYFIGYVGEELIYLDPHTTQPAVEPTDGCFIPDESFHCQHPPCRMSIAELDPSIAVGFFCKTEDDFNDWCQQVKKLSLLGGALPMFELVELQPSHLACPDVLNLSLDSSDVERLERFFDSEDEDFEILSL
inactive: erlotinib 0.012 | [1] 0.002 | [2] -0.022 | [3] -0.024 | [4] 0.028 | [5] -0.019 | [6] -0.007 | [7] 0.008 | [8] -0.004 | IRAK-1-4 Inhibitor I 0.019 | ibrutinib 0.037 | [9] 0.021 | ralimetinib 0.016 | [10] -0.028 | [11] -0.019 | [12] -0.014 | [13] 0.033 | [14] 0.005 | [15] 0.046 | [16] 0.013

BAG4 (UniProt O95429)
inactive: erlotinib -0.036 | [1] 0.046 | [2] 0.075 | [3] -0.017 | [4] 0.004 | [5] -0.038 | [6] 0.021 | [7] 0.047 | [8] 0.017 | IRAK-1-4 Inhibitor I 0 | ibrutinib 0.082 | [9] 0.005 | ralimetinib -0.009 | [10] 0.02 | [11] -0.035 | [12] -0.014 | [13] 0 | [15] -0.021 | [16] -0.017
active: [14] -0.375

CDK1 (UniProt P06493)
UniProt P06493, sequence (P06493 whole entry, looked up): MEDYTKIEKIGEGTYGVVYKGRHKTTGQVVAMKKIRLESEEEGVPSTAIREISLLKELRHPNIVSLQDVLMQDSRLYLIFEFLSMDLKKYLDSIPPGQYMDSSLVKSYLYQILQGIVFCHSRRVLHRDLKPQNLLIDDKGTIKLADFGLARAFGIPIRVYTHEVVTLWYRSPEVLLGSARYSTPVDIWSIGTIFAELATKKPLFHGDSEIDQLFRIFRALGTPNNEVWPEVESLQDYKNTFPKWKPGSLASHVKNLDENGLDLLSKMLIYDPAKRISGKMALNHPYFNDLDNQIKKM
active: [9] 0.433
inactive: erlotinib -0.038 | [1] 0.046 | [2] -0.019 | [3] -0.031 | [4] -0.002 | [5] -0.01 | [6] -0.051 | [7] -0.007 | [8] -0.002 | IRAK-1-4 Inhibitor I -0.017 | ibrutinib -0.071 | ralimetinib 0.018 | [10] -0.037 | [11] -0.026 | [12] -0.029 | [13] 0.01 | [14] 0.033 | [15] 0.011 | [16] 0

CBX1 (UniProt P83916)
UniProt P83916, sequence (P83916 whole entry, looked up): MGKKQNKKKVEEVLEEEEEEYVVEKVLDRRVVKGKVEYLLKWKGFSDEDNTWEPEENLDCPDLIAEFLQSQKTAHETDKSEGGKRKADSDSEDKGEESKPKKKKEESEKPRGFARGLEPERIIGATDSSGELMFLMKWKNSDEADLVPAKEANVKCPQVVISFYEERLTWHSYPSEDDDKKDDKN
inactive: erlotinib -0.012 | [1] -0.158 | [2] -0.012 | [3] -0.006 | [4] 0.03 | [5] -0.017 | [6] 0.017 | [7] 0.008 | [8] 0.03 | IRAK-1-4 Inhibitor I 0.029 | ibrutinib -0.002 | [9] 0.021 | ralimetinib -0.006 | [10] -0.023 | [11] -0.039 | [12] -0.033 | [13] -0.024 | [14] 0.007 | [15] -0.003 | [16] -0.046

CDC42BPA isoform 6 (UniProt Q5VT25)
UniProt Q5VT25, sequence (Q5VT25 whole entry, looked up): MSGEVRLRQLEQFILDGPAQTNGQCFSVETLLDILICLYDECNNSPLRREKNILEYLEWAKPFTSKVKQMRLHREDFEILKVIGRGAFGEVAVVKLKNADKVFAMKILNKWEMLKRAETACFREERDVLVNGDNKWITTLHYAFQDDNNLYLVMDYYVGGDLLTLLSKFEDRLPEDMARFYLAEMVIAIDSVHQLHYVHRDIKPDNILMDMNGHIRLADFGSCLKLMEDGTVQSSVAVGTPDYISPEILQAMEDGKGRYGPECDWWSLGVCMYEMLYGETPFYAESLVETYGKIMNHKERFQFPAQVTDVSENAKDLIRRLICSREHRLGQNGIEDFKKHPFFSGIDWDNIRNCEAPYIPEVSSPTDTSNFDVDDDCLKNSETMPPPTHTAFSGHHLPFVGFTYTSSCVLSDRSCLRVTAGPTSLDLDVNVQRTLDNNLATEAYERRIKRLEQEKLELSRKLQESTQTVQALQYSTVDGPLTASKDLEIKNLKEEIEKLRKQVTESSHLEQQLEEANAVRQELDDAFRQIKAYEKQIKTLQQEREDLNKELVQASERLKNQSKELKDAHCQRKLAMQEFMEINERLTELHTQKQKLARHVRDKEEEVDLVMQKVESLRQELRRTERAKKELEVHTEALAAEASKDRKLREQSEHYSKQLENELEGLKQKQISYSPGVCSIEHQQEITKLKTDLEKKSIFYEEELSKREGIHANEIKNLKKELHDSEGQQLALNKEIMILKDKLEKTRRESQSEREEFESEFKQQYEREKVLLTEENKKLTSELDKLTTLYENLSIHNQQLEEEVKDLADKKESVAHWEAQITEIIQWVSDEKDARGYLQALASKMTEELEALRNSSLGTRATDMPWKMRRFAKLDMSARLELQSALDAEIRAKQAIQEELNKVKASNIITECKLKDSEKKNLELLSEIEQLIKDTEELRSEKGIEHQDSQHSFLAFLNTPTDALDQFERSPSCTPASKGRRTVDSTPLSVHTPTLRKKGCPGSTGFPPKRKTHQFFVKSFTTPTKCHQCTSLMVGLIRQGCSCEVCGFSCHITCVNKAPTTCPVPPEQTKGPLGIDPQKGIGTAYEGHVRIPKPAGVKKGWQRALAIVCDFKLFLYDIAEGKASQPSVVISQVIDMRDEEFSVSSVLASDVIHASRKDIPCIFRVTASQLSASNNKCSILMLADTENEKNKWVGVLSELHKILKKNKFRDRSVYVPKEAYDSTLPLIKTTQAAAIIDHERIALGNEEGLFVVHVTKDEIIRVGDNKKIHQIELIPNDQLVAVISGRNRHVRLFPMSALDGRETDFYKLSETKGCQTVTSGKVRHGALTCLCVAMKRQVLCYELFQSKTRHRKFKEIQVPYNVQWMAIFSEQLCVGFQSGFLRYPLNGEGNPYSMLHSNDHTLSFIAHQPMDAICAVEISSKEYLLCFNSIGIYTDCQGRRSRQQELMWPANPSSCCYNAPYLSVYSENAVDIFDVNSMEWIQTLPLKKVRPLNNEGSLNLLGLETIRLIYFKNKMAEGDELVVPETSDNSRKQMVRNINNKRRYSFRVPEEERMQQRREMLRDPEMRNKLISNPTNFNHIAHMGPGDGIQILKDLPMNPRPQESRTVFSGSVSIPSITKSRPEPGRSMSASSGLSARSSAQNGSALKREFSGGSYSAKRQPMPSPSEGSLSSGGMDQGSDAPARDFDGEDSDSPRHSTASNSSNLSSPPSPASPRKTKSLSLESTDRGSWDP
inactive: erlotinib -0.007 | [1] 0.077 | [2] -0.086 | [3] 0.011 | [4] -0.012 | [5] -0.029 | [6] -0.09 | [7] -0.032 | [8] -0.006 | IRAK-1-4 Inhibitor I -0.038 | ibrutinib 0.016 | [9] 0.039 | ralimetinib 0.012 | [10] -0.013 | [11] 0.03 | [12] 0.005 | [13] -0.004 | [14] 0.018 | [15] 0.034 | [16] -0.003

BPHL (UniProt Q86WA6)
UniProt Q86WA6, sequence (Q86WA6 whole entry, looked up): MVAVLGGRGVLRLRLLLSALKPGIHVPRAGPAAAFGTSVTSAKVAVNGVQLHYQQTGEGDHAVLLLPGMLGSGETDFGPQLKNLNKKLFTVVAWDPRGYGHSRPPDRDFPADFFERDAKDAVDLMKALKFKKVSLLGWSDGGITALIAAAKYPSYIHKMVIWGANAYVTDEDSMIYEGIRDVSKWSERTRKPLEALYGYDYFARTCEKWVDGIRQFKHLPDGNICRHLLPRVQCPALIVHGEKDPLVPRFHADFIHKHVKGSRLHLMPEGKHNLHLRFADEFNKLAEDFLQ
inactive: erlotinib -0.054 | [2] 0.033 | [3] 0.089 | [4] -0.135 | [5] -0.071 | [6] 0.118 | [7] -0.063 | [8] 0.082 | IRAK-1-4 Inhibitor I -0.033 | ibrutinib -0.073 | [9] -0.016 | ralimetinib 0.047 | [10] 0.06 | [11] -0.045 | [12] 0 | [13] -0.015 | [14] 0.025 | [15] -0.004 | [16] -0.002
active: [1] -0.445

CCNC (UniProt P24863)
UniProt P24863, sequence (P24863 whole entry, looked up): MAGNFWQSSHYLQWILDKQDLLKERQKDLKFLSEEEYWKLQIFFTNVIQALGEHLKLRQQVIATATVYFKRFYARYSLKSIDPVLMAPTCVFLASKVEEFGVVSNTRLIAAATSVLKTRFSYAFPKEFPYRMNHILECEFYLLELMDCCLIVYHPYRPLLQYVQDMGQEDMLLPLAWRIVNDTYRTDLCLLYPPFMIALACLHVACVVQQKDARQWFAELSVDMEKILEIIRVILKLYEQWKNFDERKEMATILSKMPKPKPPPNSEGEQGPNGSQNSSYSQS
inactive: erlotinib 0.081 | [1] -0.158 | [2] -0.078 | [3] -0.102 | [4] 0.127 | [5] -0.045 | [6] 0.163 | [7] -0.087 | [8] -0.049 | IRAK-1-4 Inhibitor I -0.008 | ibrutinib -0.04 | [9] 0.087 | ralimetinib 0.026 | [10] 0.011 | [11] 0.02 | [12] -0.05 | [13] 0.034 | [14] 0.061 | [15] 0.016 | [16] 0.184

CHAF1A (UniProt Q13111)
inactive: erlotinib -0.017 | [1] -0.089 | [2] -0.005 | [3] -0.004 | [4] -0.005 | [5] 0.009 | [6] -0.008 | [7] -0.025 | [8] 0.036 | IRAK-1-4 Inhibitor I -0.011 | ibrutinib 0.026 | [9] -0.017 | ralimetinib 0.011 | [10] 0.018 | [11] 0.032 | [12] 0.049 | [13] -0.043 | [14] 0.001 | [15] 0.001 | [16] 0.012

BMS1 (UniProt Q14692)
inactive: erlotinib -0.029 | [1] -0.089 | [2] -0.027 | [3] 0.028 | [4] -0.046 | [5] 0.034 | [6] 0.039 | [7] 0.006 | [8] 0.01 | IRAK-1-4 Inhibitor I -0.01 | ibrutinib 0.095 | [9] 0.018 | ralimetinib 0.018 | [10] -0.041 | [11] -0.008 | [12] -0.011 | [13] 0.007 | [14] 0.049 | [15] 0.034 | [16] 0.032

CCDC25 (UniProt Q86WR0)
UniProt Q86WR0, sequence (Q86WR0 whole entry, looked up): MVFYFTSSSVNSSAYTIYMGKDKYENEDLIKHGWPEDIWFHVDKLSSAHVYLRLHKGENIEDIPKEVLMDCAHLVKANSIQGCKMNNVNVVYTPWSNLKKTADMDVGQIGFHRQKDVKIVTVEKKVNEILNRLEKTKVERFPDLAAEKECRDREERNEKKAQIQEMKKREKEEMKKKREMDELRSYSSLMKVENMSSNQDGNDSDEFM
inactive: erlotinib -0.012 | [1] 0.031 | [2] 0.031 | [3] 0.012 | [4] 0.019 | [5] 0.015 | [6] 0.007 | [7] -0.006 | [8] 0 | IRAK-1-4 Inhibitor I -0.024 | ibrutinib 0.023 | [9] -0.006 | ralimetinib -0.018 | [10] -0.013 | [11] 0.017 | [12] -0.042 | [13] -0.022 | [14] 0.03 | [15] -0.002 | [16] 0

CDK13 (UniProt Q14004)
active: [9] 0.271
inactive: erlotinib -0.136 | [1] -0.041 | [2] -0.089 | [3] -0.052 | [4] 0.01 | [5] -0.071 | [6] 0.127 | [7] 0.091 | [8] -0.025 | IRAK-1-4 Inhibitor I -0.044 | ibrutinib -0.038 | ralimetinib 0.031 | [10] 0.141 | [11] -0.056 | [12] -0.039 | [13] 0.041 | [14] -0.104 | [15] -0.028 | [16] -0.022
